# Assay results published in PubChem BioAssay (Tox21).
# Records with an inconclusive call do not appear. Values without a mark were called inactive. Calls of active or inactive are those of the source. The call rests on the fitted dose curve; in most records, active means well fitted inhibition curve with a large enough effect in the repeat runs; inconclusive means weak or mixed curves; inactive means flat fitted curve, though single readings scatter.
# Assay: qHTS assay to identify small molecule HDAC inhibitors (AID 1259364); further: nearly all actives have a fitted effect of over 45% in size; on activity change, negative = inhibition: top concentration of the series differs between compounds
# Settings: HCT-116 HDAC-Glo I/II luminescence, 2 h; series mostly up to 92.4 µM; activity change, negative = inhibition: at the top concentration
# Excerpt: U.S. Tox21 Program National Center for Advancing Translational Sciences [NCATS] NIH Chemical Genomics Center [NCGC] U.S. Environmental Protection Agency [EPA] National Institutes of Environmental Health Sciences [NIEHS] National Toxicology Program [NTP] U.S. Food and Drug Administration [FDA] Tox21 Assay Overview: Histone deacetylases (HDACs) are a group of epigenetic enzymes that regulate gene expression by histone deacetylation. HDACs are capable of introducing epigenetic modifications and such aberrations contribute to the onset and progression of several human diseases, thus making HDACs a popular therapeutic target. For identifying endogenous class I/II HDAC inhibitors a homogenous, luminogenic HDAC I/II cell based assay was used to measure the relative activity of class I and II HDACs from cells. Wild type HCT-116 cells were used to screen Tox21 libraries for identifying class I/II HDAC inhibitors.
# Tox21 Assay Protocol Summary: HCT-116 cells were dispensed at 1,500 per well in 5uL of culture medium into white solid bottom 1536-well plates (Greiner Bio-One, Monroe, NC) using a Multidrop Combi (Thermo Scientific, Waltham, MA) dispenser. The assay plates were incubated at 37 C and 5% CO2 for an overnight, and then 23nL of compounds dissolved in DMSO and positive control were transferred using a Pintool station (Wako, San Diego, CA). The assay plates were incubated at 37C and 5% CO2 for 2hr. After compound treatment, 4uL of HDAC-Glo reagent (Promega Corporation, Madison, WI) was added to each well of the assay plates using Flying Reagent Dispenser (FRD, Aurora Discovery, San Diego, CA) and incubated the assay plates at room temperature for 30min. The luminescence signal was quantified using a ViewLux plate reader (Perkin Elmer, Shelton, CT).
# On the % scale 0 is the no-effect control and ±100 the full control effect; potency means the concentration at half of the fitted maximal effect.
Compound,"activity change, negative = inhibition",Potency
O=c1[nH]c2ccccc2o1,-2.63%,–
C=C1C[C@@H]2[C@H](CC[C@]3(C)C(=O)CC[C@@H]23)[C@@]2(C)C=CC(=O)C=C12,-2.64% [at 42.5 µM],–
CC[C@H](N)c1ccccc1,-1.48%,–
COc1cc(CC(C)N)cc(OC)c1OC (stereo not given),2.38%,–
C(COCC1CO1)OCC1CO1 (stereo not given),9.65%,–
COC(=O)c1ccccc1CS(=O)(=O)NC(=O)Nc1nc(OC)cc(OC)n1,-2.96%,–
COc1ccc(C=O)cc1O,1.12%,–
CCOC(=O)COc1ccc(Cl)cc1Cl,-4.62%,–
O=P(O)(O)CN(CP(=O)(O)O)CP(=O)(O)O,–,inactive
CC(Cc1ccccc1)NCCCCl (stereo not given),-3.36% [at 42.5 µM],–
O=C(Cl)/C=C/C(=O)Cl,7.47%,–
O=C(Cl)CCl,-0.354%,–
CCCC[N+](=O)[O-],-2.3%,–
C=C1CC[C@@]2(O)[C@H]3Cc4ccc(O)c5c4[C@@]2(CCN3CC2CC2)[C@H]1O5,18.2% [at 42.5 µM],–
CN(C)C1CCCCC1,1.36%,–
[P]#[In],-3.36%,–
CCC1(c2ccccc2)C(=O)N(COC)C(=O)N(COC)C1=O,15.4% [at 42.5 µM],–
CC(C)(N)Cc1ccccc1Cl,1.69% [at 42.5 µM],–
O=C(O)c1c(Cl)ccc2cc(Cl)cnc12,-2.69%,–
CCC(=O)OC1(c2ccccc2)CCN(C)CC1,6.78%,–

Compound,"activity change, negative = inhibition",Potency
CC(C)(N)Cc1ccc(Cl)cc1,0.466% [at 42.5 µM],–
CN(C)CCc1c[nH]c2cccc(OP(=O)(O)O)c12,1.52%,–
Cc1ccc(S(=O)(=O)N[C@@H](CCCCN)C(=O)CCl)cc1,-5.18% [at 42.5 µM],–
CNC(=O)O/N=C(/CSC)C(C)(C)C,-5.92%,–
O=C(Cl)C(Cl)Cl,1.1%,–
CCC1(c2ccccc2)CCC(=O)NC1=O (stereo not given),-6.81% [at 42.5 µM],–
C[C@H]1CCCC(=O)CCC/C=C/c2cc(O)cc(O)c2C(=O)O1,–,inactive
CCCOc1nn(C(=O)NS(=O)(=O)c2ccccc2C(=O)OC)c(=O)n1C,-1.69%,–
CCOC(=O)C(SP(=S)(OC)OC)c1ccccc1 (stereo not given),-2.56%,–
CCOC(=O)NC(C)(C)Cc1ccc(Cl)cc1,1.54% [at 42.5 µM],–
CC(C)[N+](C)(CCC(C(N)=O)(c1ccccc1)c1ccccc1)C(C)C,-11.3% [at 42.5 µM],–
NC1(c2ccccc2)CCCCC1,5.16%,–
CNC(=O)NC(O)C(Cl)(Cl)Cl (stereo not given),-19.8% [at 42.5 µM],–
O=[N+]([O-])c1cccc(CCl)c1,-2.21%,–
Cn1c(CCCC(=O)O)nc2cc(N(CCCl)CCCl)ccc21,-3.01% [at 42.5 µM],–
O=C(NC(=O)c1c(F)cccc1F)Nc1cc(Cl)c(F)c(Cl)c1F,-1.74%,–
CCCN1CCC[C@@H]2Cc3nc(N)ncc3C[C@H]21,-25.6% [at 42.5 µM],–
CCN[C@H](C)Cc1cccc(C(F)(F)F)c1,7.04%,–
CON(C)C(=O)Nc1ccc(Br)c(Cl)c1,–,27.3 µM (active)
C[C@H](CN1CCOCC1)C(C(=O)N1CCCC1)(c1ccccc1)c1ccccc1,2.4%,–
